Rows were chosen to be rich in hits. Some 3.6% of all compounds tested hit in one or more screens of this group.
PI5P4K alpha inh – PI5P4K alpha (human) kinase inhibition; 330,000 tested, 1.2% active; max response, %; P48426; PI5P4Kalpha enzyme, ADP-Glo luminescence, 60 min; stronger effect = lower value; active means max response of -50% or lower; inconclusive means between -30% and -50%; inactive means -30% or higher; further: value at the top dose of about 77 µM; on the % scale 0 is the no-effect control and ±100 the full control effect
Target sequence (P48426 whole entry, looked up): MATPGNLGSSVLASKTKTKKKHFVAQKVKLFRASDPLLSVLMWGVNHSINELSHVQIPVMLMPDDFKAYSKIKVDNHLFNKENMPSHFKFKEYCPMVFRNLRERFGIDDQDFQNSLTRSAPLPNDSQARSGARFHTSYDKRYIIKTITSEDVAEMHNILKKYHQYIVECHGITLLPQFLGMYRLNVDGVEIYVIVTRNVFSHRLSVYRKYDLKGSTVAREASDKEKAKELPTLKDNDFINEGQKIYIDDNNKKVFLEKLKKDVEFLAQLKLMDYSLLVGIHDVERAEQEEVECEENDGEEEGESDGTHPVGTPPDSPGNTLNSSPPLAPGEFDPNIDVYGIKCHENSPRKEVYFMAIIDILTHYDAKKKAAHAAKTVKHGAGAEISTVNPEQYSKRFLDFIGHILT
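ADP-Glo luminescence end-point read after a 60 min room-temperature kinase reaction of PI5P4Kalpha plus substrate, initiated with ATP at 5 microM final. Buffer: 0.038 M HEPES pH 7.4, EGTA, 0.1% CHAPS, 5% DMSO.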
VDR inhibitor – blocks the human vitamin D receptor | P11473 | VDR-SRC2-3 peptide fluorescence polarization, 2 h | Potency, µM, inactives show max response, negative = inhibition, most hits filed as inhibitors | 400,000 tested, 0.93% active | AID 504847; further: potency means the concentration at half of the fitted maximal effect; on the % scale 0 is the no-effect control and ±100 the full control effect
Target sequence (P11473 whole entry, looked up): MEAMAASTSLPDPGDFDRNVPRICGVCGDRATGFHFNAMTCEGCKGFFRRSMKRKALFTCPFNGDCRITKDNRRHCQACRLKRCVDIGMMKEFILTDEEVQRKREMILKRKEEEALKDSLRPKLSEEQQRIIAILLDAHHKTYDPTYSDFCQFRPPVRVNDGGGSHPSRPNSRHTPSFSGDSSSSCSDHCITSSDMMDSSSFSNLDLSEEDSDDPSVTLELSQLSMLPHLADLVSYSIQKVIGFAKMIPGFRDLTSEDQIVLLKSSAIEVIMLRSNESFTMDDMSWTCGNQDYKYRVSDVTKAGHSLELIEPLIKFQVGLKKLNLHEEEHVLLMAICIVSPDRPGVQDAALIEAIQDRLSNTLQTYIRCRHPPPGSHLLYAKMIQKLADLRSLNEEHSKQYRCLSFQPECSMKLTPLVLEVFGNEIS
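FP read-out; VDR + SRC2-3 coactivator peptide; 23 nl compound by pintool; 2 h RT incubation; reagents held at 4 deg C, protected from light.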
Rango complex inh – prevents formation of the Rango-importin beta complex; Rango CFP/YFP FRET sensor + importin beta, 45 min; Potency, µM (highest dose often 92.2 µM), without a hit: at the highest dose inhibition of complex formation; 340,000 tested, 0.031% active; AID 540263; calls by dose curve;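 further: potency means the concentration at half of the fitted maximal effect; 0% = DMSO wells and 100% = buffer wells lacking importin beta; nearly all actives have a fitted effect of over 15% in size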
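FRET biosensor Rango (snurportin 1 IBB between N-terminal EYFP and C-terminal Cerulean), 50 nM in PBS/1 mM DTT/0.02% Tween-20/0.1% BSA, preincubated 5 min RT with compound; 0.125 microM importin beta added, 45 min RT, CFP/YFP FRET ratio read.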
GCN5L2 inh – GCN5L2 (KAT2A) acetyltransferase inhibition; Q92830; GCN5L2 HAT assay, ThioGlo1 CoA-SH fluorescence; Potency, µM (doses to about 58.9 µM), for inactives: at the top dose activity change, negative = inhibition, most hits filed as inhibitors; 390,000 tested, 0.21% active; further: potency means the concentration at half of the fitted maximal effect; on the % scale 0 is the no-effect control and ±100 the full control effect
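Enzyme at 20nM final was mixed with library compounds for 15 min at room temperature. Peptide H3(1-25) at 75uM, acetyl-CoA at 70uM and ThioGlo1 at 50uM were then added. Plates were read immediately and after 20 min (Ex340nm/Em540nm).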
PLK1 PBD inh – PLK1 (human) polo-box domain binding inhibition; 360,000 tested, 2.8% active; AID 720504; Potency, µM, for the others: max response, negative = inhibition, most hits filed as inhibitors; P53350; Plk1 PBD binding of FITC phosphopeptide, fluorescence polarization; further: potency means the concentration at half of the fitted maximal effect; series mostly up to about 57 µM; on the % scale 0 is the no-effect control and ±100 the full control effect; nearly all actives have a fitted effect of over 65% in size
Rango release inh – inhibitors of RanGTP-induced Rango-importin beta complex dissociation | Biochemical FRET Rango-importin beta, RanGTP-induced dissociation | O95149+P62826 | 340,000 tested, 0.071% active | Potency, µM (titrated, usually from 46.1 µM), without a hit: top-dose activity change, negative = inhibition | AID 540253; calls by dose curve; further: potency means the concentration at half of the fitted maximal effect; % of control where 0% means no effect; nearly all actives have a fitted effect of over 45% in size
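Quantitative HTS using a FRET biosensor: 0.1 uM Rango, 0.25 uM importin beta, 0.6 uM Ran, 2 mM GTP, 0.2 uM RCC1 final, PBS with DTT, Tween-20 and BSA. Post-read taken 45 min after Ran addition.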
Starred values were filed as active, the others as inactive; u = inconclusive; x = no result shown; [ ] = another dose, or the depositor's remark. Unless noted, the call rests on the fitted dose curve; in most records, active means well fitted curve in the direction sought with a large enough effect; inconclusive means small, poorly fitted or top-dose-only effect, or another doubt; inactive means no such curve, though single readings can be large; an effect the other way counts as inactive or inconclusive.

SMILES | PI5P4K alpha inh | VDR inhibitor | Rango complex inh | GCN5L2 inh | PLK1 PBD inh | Rango release inh
COc1cccc(C2=N/C(=C\N(C)C)C(=O)O2)c1 | -28.5 | -12.5% | -1.6% | -8.7% | 16.8µM* | 17.1%
CCc1nnc(NC(=O)C(=O)NCCOC(=O)c2ccccc2Cl)s1 | x | -1.4% | -2.9% | 3.16µM* | -4.0% | 3.3%
NS(=O)(=O)c1ccc(NC(=S)NCc2ccc(Cl)cc2)cc1 | -5.1 | u | -3.0% | -19.5% | 10.6µM* | 5.6%
OC1=C(O)c2nc3ccccc3nc21 | x | -14.8% | u | -13.4% | u | -7.0%
O=C1N=c2ccccc2=C1c1sc(=S)n(NC(=O)c2cccc(O)c2)c1O | -22.3 | -21.9% | 0.4% | -6.9% | -14.5% | 0.9%
COc1cc(-c2nnc3sc(-c4ccncc4)nn23)cc(OC)c1OC | -12.1 | -16.2% | 2.6% | x | 11.9µM* | -12.0%
CCN(c1ccccc1)c1ncnc2c1cnn2-c1ccc(OC)cc1 | x | 8.4% | x | -4.7% | x | x
COc1cccc(OC)c1C(=O)Nc1ccc2c(c1)CCCN2S(=O)(=O)c1ccc(C)cc1 | -15.2 | u | -6.4% | u | 10.6µM* | -3.0%
O=C(NC(NC(=S)Nc1ccccc1C(=O)O)C(Cl)(Cl)Cl)c1cccc([N+](=O)[O-])c1 (stereo unspecified) | -26.3 | u | 0.3% | u | 23.8µM* | 25.2%
C=CCn1c(C)cc(C(=O)Cn2ncc(Cl)c(Cl)c2=O)c1C | -72.2* | -18.9% | 0.4% | -23.7% | -22.4% | -11.2%
Cc1ccc(SCc2nc(-c3ccc(C(=O)Nc4cc(C)ccc4C)cc3)oc2C)cc1 | x | 5.6% | x | -11.6% | x | x
COC(=O)c1ccc(Oc2c(Cl)cccc2[N+](=O)[O-])cc1 | -1.4 | u | 0.3% | -3.8% | 21.2µM* | -3.6%
CN(C)S(=O)(=O)c1cccc(-c2nnc(SCc3cc(Cl)cc4c3OCOC4)n2N)c1 | -6.5 | u | -0.6% | -1.7% | 9.47µM* | 4.1%
Cc1cc(C)cc(NC(=O)c2sc3nc[nH]c(=O)c3c2C)c1 | x | 4.6% | x | 3.2% | x | x
Nc1ccccc1Sc1ccc(C(=O)c2ccccc2C(=O)O)cc1[N+](=O)[O-] | -66.4* | -29.8% | 0.0% | 20µM* | u | -10.4%
CC(=O)c1ccc(NC(=O)C2C3C=CC(C3=C(c3ccccc3)c3ccccc3)C2C(=O)O)cc1 (stereo unspecified) | -12.5 | -21.2% | 0.0% | -3.0% | 42.3µM* | -10.2%
Cc1ccc(/C=c2\s/c(=C(/C#N)C(=O)N3CCCC3)n(Cc3ccco3)c2=O)s1 | -16.4 | -8.4% | u | -13.7% | -23.8% | 8.2µM*
Cc1nnc(SCC(=O)Nc2ccc3c(c2)OCCO3)n1CC1CCCO1 (stereo unspecified) | 0.7 | -17.3% | 9.2% | 12.1% | -22.3% | 1.3%
O=C(Nc1ccc(Cl)c(C(F)(F)F)c1)C(Cc1ccccc1)NS(=O)(=O)c1ccc(Br)s1 (stereo unspecified) | x | 4.0% | x | -7.9% | x | x
OC(C#Cc1ccccn1)c1cccs1 (stereo unspecified) | -5.9 | 50.1µM* | -1.4% | 1.6% | 29.9µM* | 0.0%
CCOC(=O)CN1C(=O)S/C(=C/c2ccc(N3CCCCC3)o2)C1=O | -3.7 | -14.3% | u | -2.1% | 73.3% | u
Cc1c(N2C(=O)/C(=C/C3CC=CCC3)SC2=S)c(=O)n(-c2ccccc2)n1C (stereo unspecified) | 0.0 | u | -0.6% | -22.4% | u | -3.6%
Cc1cc(C)c(S(=O)(=O)NCCc2sc3nc(-c4ccc(F)cc4)nn3c2C)c(C)c1 | x | 6.2% | x | -10.0% | x | x
CN(C)S(=O)(=O)Oc1cc(Cl)ccc1C(=O)Nc1ccc(F)cc1F | -3.6 | -14.5% | -2.3% | -4.9% | 23.8µM* | 3.3%
Cc1ccc(C(=O)N(Cc2ccc(N(C)C)cc2)CC2CCCO2)cc1 (stereo unspecified) | x | 5.5% | x | -0.9% | x | x
SMILES | PI5P4K alpha inh | VDR inhibitor | Rango complex inh | GCN5L2 inh | PLK1 PBD inh | Rango release inh
O=C(Nc1ccccc1N1CCN(C(=O)c2ccc(Cl)cc2)CC1)c1cc2ccccc2o1 | 2.8 | -12.1% | -0.9% | -1.8% | 29.9µM* | 18.3%
N#C/C(=C(/O)CCl)c1nc2ccccc2[nH]1 | -28.7 | -23.0% | u | 1.5% | 0.9% | 13µM*
CCN(C(=O)CN1C(=O)S/C(=C\c2ccc(F)cc2)C1=O)C1CCS(=O)(=O)C1 (stereo unspecified) | 6.3 | -6.5% | -1.9% | -10.3% | 29.9µM* | -0.1%
O=C(NCC1CCCO1)C(Cc1ccccc1)N1C(=O)C2C3C=CC(C4CC34)C2C1=O (stereo unspecified) | -20.9 | u | 2.8% | -9.2% | 10.6µM* | -2.2%
O=C(C1CCC(Cn2c(=O)c3sccc3n(Cc3ccc(F)cc3)c2=O)CC1)N1CCOCC1 (stereo unspecified) | x | -1.4% | x | 3.5% | x | x
CC(C)NOC(=O)c1ccc(Cl)cc1 | -11.0 | -12.0% | -2.0% | -5.9% | 29.9µM* | -13.2%
C=CCc1cccc2cc(C(=O)O)c(=O)oc12 | 3.6 | -1.0% | -1.6% | -17.3%[0.501 µM] | -2.3% | 7.7%
COC(=O)[C@H](Cc1ccccc1)NC(=O)O[C@@H]1C(=O)c2ccc(OC)cc2O[C@H]1c1ccc2c(c1)OCO2 | x | -4.0% | x | x | x | x
N#C/C(=C\c1ccc(N2CCOCC2)o1)c1ccccc1 | x | -93.0% | u | u | 11.8% | u
Cc1ccc(S(=O)(=O)n2cccc2/C=C/[N+](=O)[O-])cc1 | -22.2 | x | x | x | 7.52µM* | x
COc1ccc(/C=C2\C(=O)ON=C2c2cccc([N+](=O)[O-])c2)cc1 | x | x | x | -18.3% | x | x
O=C(Nc1ccc(N2CCOCC2)c2nonc12)C1CCCC1 | -27.7 | -22.1% | 4.4% | -11.9% | 18.9µM* | -6.7%
CCOCCCN(Cc1ccco1)C(=O)c1cc2c(s1)-c1c(C)cccc1OC2 | x | -15.8% | x | -10.4% | x | x
Cc1ccccc1OCC(=O)N/N=C/c1ccc(N2CCOCC2)o1 | -15.0 | 39.8µM* | u | -14.6% | u | -11.0%
COc1cc(NC(=O)COC(=O)CNC(=O)c2ccc(C)s2)cc(OC)c1 | -8.5 | -12.4% | 6.5% | -12.0% | 23.8µM* | 5.7%
O=C(OCC1OC(OC(=O)c2cc(O)c(O)c(OC(=O)c3cc(O)c(O)c(O)c3)c2)[C@@H](OC(=O)c2cc(O)c(O)c(OC(=O)c3cc(O)c(O)c(O)c3)c2)C(OC(=O)c2cc(O)c(O)c(OC(=O)c3cc(O)c(O)c(O)c3)c2)C1OC(=O)c1cc(O)c(O)c(OC(=O)c2cc(O)c(O)c(O)c2)c1)c1cc(O)c(O)c(OC(=O)c2cc(O)c(O)c(O)c2)c1 (stereo partly specified) | x | 12.6µM* | x | 3.55µM* | x | x
Cc1ccc(N/N=C/c2c(C)c(C#N)c(=O)n(C)c2O)cc1C | -54.3* | u | u | -14.2% | 23.8µM* | -21.0%
O=c1c2cccnc2n(Cc2ccccc2F)c(=O)n1Cc1ccc(F)cc1 | x | 9.7% | x | -3.5% | x | x
Cn1ncc(C(=O)N2CCN(c3ccc(F)cc3)CC2)c1C1CCN(C(=O)OC(C)(C)C)CC1 | x | 4.6% | x | 2.8% | x | x
O=C(CSc1cccc2cccnc12)OCC(=O)c1ccccc1 | 0.0 | 20µM* | -0.1% | -7.5% | 21.2µM* | -0.9%
CSc1ccc(CN2CCCN(C)CC2)cc1 | 0.1 | -18.0% | 5.8% | -0.2% | 0.3% | -13.9%
O=C1CC[C@@H](O)CCN1CC[C@H](Sc1ccccc1)c1ccccc1 | -7.4 | 3.6% | 1.0% | 2.9% | -20.3% | 20.6%
CCn1nnnc1SCC(=O)N1CCc2ccccc21 | 9.1 | u | 3.0% | x | -14.8% | 0.0%
O=C(Nc1ccccc1)N(O)c1ccc(Cl)cc1 | -2.8 | 28.2µM* | 0.5% | -2.7% | -7.4% | -11.0%

Screening results as filed in PubChem.
